IL1B secr inh = qHTS for Inhibitors of Inflammasome Signaling: IL-1-beta AlphaLISA Primary Screen; THP-1 LPS/ATP IL-1B secretion, AlphaLISA, 16 h; hits give low values; activity change, % at 57.5 µM; 4.7% of 360,000 active; AID 743279, 2014; in the data active = activity change below about -50%; inconclusive = mostly about -30% to -49%
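Secreted IL-1B measured by AlphaLISA bead assay after 16 h compound exposure of THP-1 cells; compounds (final up to 57.5 uM) added 1 h before LPS (250 ng/mL) and ATP (1.25 mM) stimulation; lower signal means less secretion.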
DT40 TDP1 no CPT = qHTS for Inhibitors of human tyrosyl-DNA phosphodiesterase 1 (TDP1): qHTS in cells in absence of CPT | DT40 Tdp1-/- hTDP1 cells, no CPT, ATP luminescence, 48 h | Potency, µM (doses to about 46.2 µM), without a hit: at the top dose activity change, negative = growth inhibition, actives largely listed as inhibitors | 15% of 420,000 active | AID 686978, 2013; note: potency is the fitted concentration of half-maximal effect; nearly all actives have a fitted effect of over 55% in size
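Seeded 400 DT40-hTDP1 cells/well (vehicle DMSO, no 20 nM CPT); pinned compounds; ≥48 hr at 37 °C; CellTiter-Glo luminescence as viability measure.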
HT1080-NT tox = qHTS for induction of synthetic lethality in tumor cells producing 2HG: qHTS for the HT-1080-NT fibrosarcoma cell line. HT-1080-NT fibrosarcoma viability, CellTiter-Glo ATP luminescence, 48 h. Potency, µM (highest dose often 46.1 µM), for inactives: at the highest dose activity, negative = less viability, most hits filed as cytotoxic. 1.6% of 360,000 active;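 note: NT is the 2HG producing partner of a matched IDH1 knockdown line; potency is the fitted concentration of half-maximal effect; 0% = DMSO-treated cells and -100% = media-only wells without cells; nearly all actives have a fitted effect of over 55% in size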
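Compounds were tested in concentration-response format on HT-1080-NT cells for 48 hours at 37 degrees C. Cell viability came from CellTiter-Glo luminescence; curves were classified by r2, response magnitude and activity.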
HT1080 IDH1KD tx = qHTS for induction of synthetic lethality in tumor cells producing 2HG: qHTS for the HT-1080-IDH1KD cell line. 2% of 360,000 active. Potency, µM (top dose mostly 46.1 µM), inactives show at the top dose activity, negative = toxicity, actives largely listed as cytotoxic. HT-1080 IDH1 knockdown viability, ATP luminescence, 48 h;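 note: potency is the fitted concentration of half-maximal effect; 0% = DMSO wells and -100% = cell-free medium wells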
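Viability of IDH1-knockdown HT-1080 fibrosarcoma cells was assessed by CellTiter-Glo after 48 h at 37 °C with titrated compound; concentration-effect curves were classified by fit quality and response size.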
ELG1 DNA repair = qHTS screen for small molecules that inhibit ELG1-dependent DNA repair in human embryonic kidney (HEK293T) cells expressing luciferase-tagged ELG1 | HEK293T ELG1-luciferase reporter, luminescence, 16 h; DNA damage induced by 5-fluorouridine | AID 504467, 2011 | 2.3% of 330,000 active | Potency, µM (titrated, usually from 46.1 µM), without a hit: top-dose activity change, negative = inhibition, usual class: inhibitors; note: potency is the fitted concentration of half-maximal effect; nearly all actives have a fitted effect of over 55% in size
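Quantitative HTS, concentration-response format. 2,000 cells/well co-treated with 5-fluorouridine and compound, 16 hr in 5% CO2 at 37 °C; ONE-Glo luminescence read after 30 min.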
DT40 TDP1 CPT = qHTS for Inhibitors of human tyrosyl-DNA phosphodiesterase 1 (TDP1): qHTS in cells in presence of CPT; AID 686979, 2013; Potency, µM (doses to about 46.2 µM), without a hit: at the highest dose activity change, negative = growth inhibition, most hits filed as inhibitors; 12% of 420,000 active; chicken DT40 Tdp1-/-;hTDP1 cells + 20 nM CPT, ATP luminescence, 48 h; note: potency is the fitted concentration of half-maximal effect; nearly all actives have a fitted effect of over 55% in size
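Chicken DT40 Tdp1-/- cells complemented with human TDP1, 400 cells/well, exposed to compounds plus 20 nM camptothecin for at least 48 h at 37 C; viability read as ATP content by CellTiter-Glo luminescence.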
Active calls of the source: *; u = inconclusive; x = not tested or not shown; ! = not active in a repeat. Rows were chosen to be rich in hits. Some 19% of all compounds tested hit in one or more screens of this group. Unless noted, calls come from the whole dose curve; as a rule, active = well fitted curve in the direction sought with a large enough effect; inconclusive = small, poorly fitted or top-dose-only effect, or another doubt; inactive = no such curve, though single readings can be large; an effect the other way counts as inactive or inconclusive. Unless noted, % is set by controls: 0 for no effect and ±100 for the full control effect.

SMILES | IL1B secr inh | DT40 TDP1 no CPT | HT1080-NT tox | HT1080 IDH1KD tx | ELG1 DNA repair | DT40 TDP1 CPT
O=C1CCCCCC[C@@H](O)[C@H](O)C[C@H](c2ccccc2)O1 | 16 | -28% | -7% | -2% | x | -11%
CC1(C(=O)NCc2ccc(C(F)(F)F)cc2)CCN1Cc1ccccc1OC(F)F (centres undefined) | -9 | 23µM* | -15% | u | x | u
O=C1[C@H](Cc2ccccc2)NCCCC[C@H](c2ccco2)N1Cc1ccccc1 | -22 | 21µM* | u | u | x | 13µM*
Cc1[nH]c(=O)sc1C(=O)NCc1ccc([N+](=O)[O-])cc1 | 21 | -26% | 4% | 13% | x | u
CC(C)OCCCn1c(SCc2ccccc2C#N)nc2c(sc3ccccc32)c1=O | x | -1% | x | x | x | 9%
c1ccc(COc2ccc(-c3cc4nc(NCCN5CCOCC5)ccn4n3)cc2)cc1 | -29 | 21µM* | u | 18µM* | x | u
[2H]C([2H])(CCOS(N)(=O)=O)c1ccccc1 | 24 | -14% | 8% | 14% | -14% | -6%
COc1ccc2c(c1OC)C(=O)N1c3ccccc3C(=O)N(Cc3ccco3)C21 (centres undefined) | x | 20µM* | x | x | x | 10µM*
CCCC(=O)Nc1cc(-c2nnc(OC)c3ccccc23)ccc1N1CCCCC1 | x | x | x | x | 12% | x
COc1ccc(N2CCN(C(=O)c3cc(=O)c4cc(C)cc(C)c4o3)CC2)cc1 | -77* | u | -18% | 0% | u | 13µM*
Cc1ccc(Nc2nc(Cl)nc(N(C)C#N)n2)cc1 | -114* | 23µM* | u | u | 5% | u
Cc1ccc(C(=O)N2CCN3C(=O)c4ccccc4C23c2ccc(Cl)cc2)cc1 (centres undefined) | 0 | 10µM* | u | u | 1% | 8.2µM*
O=C(N/N=C/C(Br)=C/c1ccccc1)c1cccs1 | u | 18µM* | -23% | u | u | 16µM*
COc1cc(S(=O)(=O)N(Cc2ccc(C)cc2)C2CCCCC2)ccc1-n1cnnn1 | 15 | 23µM* | 3% | -4% | -24% | u
COc1cc2c(cc1OC)C(c1ccccc1)N(C(=O)c1ccccc1)CC2 (centres undefined) | u | u | -15% | -16% | -8% | u
CC(C)Cc1ccc(CN2CCCC(NC(=O)CCCN3CCCC3=O)C2)cc1 (centres undefined) | 30 | 21µM* | -1% | 0% | -15% | u
COc1cccc(-c2cn3c(n2)sc2cc(C(=O)NCCC4=CCCCC4)ccc23)c1 | x | 6.5µM* | x | x | x | 13µM*
O=C(Nc1cccc(S(=O)(=O)N2CCCCCC2)c1)c1ccc2ccccc2n1 | -10 | 18µM* | -2% | -3% | 6% | u
O=C(Nc1ccc(F)cc1F)N1CCN(c2ncccn2)CC1 | -27 | -9% | 14% | 13% | 1% | 4%
COc1ccc(OCC(=O)N2CCN(C(=O)c3ccc(F)cc3)CC2)cc1 | 7 | 15% | 1% | 12% | 1% | -14%
CCN(C(=O)Cn1c(C(=O)OC)cc2sc(Cl)cc21)c1cccc(C)c1 | x | -16% | x | x | x | u
COc1ccccc1N1CCN(c2nc(CNC(=O)c3ccc(C)c(C)c3)nc3ccccc23)CC1 | x | -29% | x | x | x | 0%
COc1ccc(-c2cc(C(=O)Nc3cccc(O)c3)on2)cc1OC | x | -12% | x | x | x | -3%

High-throughput results: PubChem, National Center for Advancing Translational Sciences (NCATS)
